# VDR inhibitor: Inhibitors of the vitamin D receptor (VDR): qHTS. Vitamin D3 receptor (Homo sapiens), P11473. VDR-SRC2-3 peptide fluorescence polarization, 2 h. Potency, µM, inactives show max response, negative = inhibition, actives largely listed as inhibitors. actives 0.93% (n = 400,000). AID 504847, 2011; note: % is set by controls: 0 for no effect and ±100 for the full control effect
#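 Inhibition of the VDR/SRC2-3 peptide interaction is quantified by fluorescence polarization. Compounds (23 nl, pintool) incubate with the reagents for 2 hours at ambient room temperature.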
# PTAP TSG101 blk: qHTS Assay for Iinhibitors of HIV-1 Budding by Blocking the Interaction of PTAP/TSG101; Fluorescence polarization, FITC-PTAP peptide / Tsg101 binding; 340,000 tested, under 10 active; Potency, µM (titrated, usually from 115 µM), without a hit: at the highest dose activity change, negative = inhibition, actives largely listed as inhibitors; AID 493005, 2010; active = well fitted inhibition curve with a large enough effect in the main read-out, with a control signal flat, not every such curve was filed as active; inconclusive = small, poorly fitted or top-dose-only effect, or effect the other way, or a change in a side signal; inactive = no such curve, though single readings can be large or run the other way; note: % of control where 0% means no effect
# Target sequence (Q99816 whole entry, looked up): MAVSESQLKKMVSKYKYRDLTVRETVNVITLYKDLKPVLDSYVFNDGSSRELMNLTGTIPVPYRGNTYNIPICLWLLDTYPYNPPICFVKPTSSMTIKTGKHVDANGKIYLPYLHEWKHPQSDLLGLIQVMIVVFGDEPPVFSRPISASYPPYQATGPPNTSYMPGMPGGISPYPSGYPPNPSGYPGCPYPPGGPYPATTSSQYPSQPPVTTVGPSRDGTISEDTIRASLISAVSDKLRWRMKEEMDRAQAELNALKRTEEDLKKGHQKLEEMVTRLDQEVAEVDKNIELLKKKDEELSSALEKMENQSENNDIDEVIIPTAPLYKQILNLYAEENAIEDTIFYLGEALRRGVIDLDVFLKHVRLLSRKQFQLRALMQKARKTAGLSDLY
#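 Compounds were pin-transferred onto Tsg101 binding domain (10 uM final) in HEPES pH 7.5 buffer, then FITC-PTAP peptide was added at 50 nM final. After 20 min at RT, polarization reported peptide displacement across a qHTS concentration series.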
# USP1-UAF1 inh: Inhibitors of USP1/UAF1: Primary Screen; actives 0.23% (n = 390,000); recombinant USP1/UAF1, Ub-Rhodamine cleavage fluorescence; AID 743255, 2014; Potency, µM (series often up to 57.1 µM), without a hit: at the top dose activity change, negative = inhibition, hits mostly inhibitors; note: % is set by controls: 0 for no effect and ±100 for the full control effect; nearly all actives have a fitted effect of over 60% in size
#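 In this screen, compounds sit with the deubiquitinase complex (1nM) for 15 min at room temperature before Ub-Rho is added at 150nM final. Fluorescence rise is then followed for 6 reads every 60 seconds.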
# GCN5L2 inh: qHTS Assay for Inhibitors of GCN5L2. actives 0.21% (n = 390,000). Histone acetyltransferase KAT2A (Homo sapiens), Q92830. Potency, µM (top dose mostly 58.9 µM), without a hit: at the top dose activity change, negative = inhibition, usual class: inhibitors. GCN5L2 HAT assay, ThioGlo1 CoA-SH fluorescence; note: % is set by controls: 0 for no effect and ±100 for the full control effect
#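 GCN5L2 (20nM final) in 50mM HEPES, 0.1mM EDTA pH 7.5, 0.01% Tween-20 was preincubated 15 min at room temperature with compound, then given ThioGlo1 (50uM), H3(1-25) peptide (75uM) and acetyl-CoA (70uM); CoA-thiol fluorescence (Ex340/Em540) was read at 0 and 20 min.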
# PLK1 PBD inh: qHTS for Inhibitors of PLK1-PDB (polo-like kinase 1 - polo-box domain): Primary Screen. Serine/threonine-protein kinase PLK1 (Homo sapiens), P53350. Plk1 PBD binding of FITC phosphopeptide, fluorescence polarization. Potency, µM, for inactives: max response, negative = inhibition, hits mostly inhibitors. actives 2.8% (n = 360,000). AID 720504, 2013; note: series mostly up to about 57 µM; % is set by controls: 0 for no effect and ±100 for the full control effect; nearly all actives have a fitted effect of over 65% in size
# Starred values were filed as active, the others as inactive; ? = inconclusive; . = no result given. Most compounds without a hit are left out; they make up all but 3% or so of the library. Unless noted, calls come from the whole dose curve; as a rule, active = well fitted curve in the direction sought with a large enough effect; inconclusive = small, poorly fitted or top-dose-only effect, or another doubt; inactive = no such curve, though single readings can be large; an effect the other way counts as inactive or inconclusive. Potency is the fitted concentration of half-maximal effect.
SMILES,VDR inhibitor,PTAP TSG101 blk,USP1-UAF1 inh,GCN5L2 inh,PLK1 PBD inh
CN(Cc1ccccc1)C(=O)c1csc([C@@H]2O[C@H](CO)[C@H](O)[C@H](O)[C@H]2O)n1,.,.,.,.,4%
COc1ccc2c(-c3ccccc3)cc(=S)[nH]c2c1,?,-2%,-15%,-12%,?
CCOC(=O)Cc1csc(NC(=O)Nc2ccc(OC(F)(F)F)cc2)n1,12%,-1%,-15%,?,-3%
O=[N+]([O-])c1cc(S(=O)(=O)N2CCCCCC2)ccc1F,-18%,0%,-20%,4%,15µM*
O=Cc1ccc(Sc2nnc(-c3ccccc3)o2)c([N+](=O)[O-])c1,79µM*,-2%,-19%,-12%,?
Cc1ccc(S(=O)(=O)Cc2ccc(C(=O)O)o2)cc1,-15%,-1%,-3%,-8%,19µM*
COc1ccc2[nH]c3c(=O)n(Cc4ccc(C(=O)N5CCCC5)cc4)c(=S)[nH]c3c2c1,?,-2%,-12%,-5%,24µM*
CCC(=O)Nc1cccc(-c2nnc(SCC(=O)NCc3ccco3)n2C)c1,-19%,-1%,-17%,-7%,-7%
O=C(O)c1ccccc1-c1ccccc1C(=O)Nc1cccc(-c2nc3ccccc3o2)c1,-16%,-4%,?,-2%,67µM*
O=C(CC(=O)c1ccccc1)c1ccccc1,-14%,3%,1%,-10%,-8%
COc1ccc(/C=C2\SC(=S)NC2=O)cc1OS(=O)(=O)c1ccc(NC(C)=O)cc1,-14%,-2%,-19%,-16%,?
CC(C)c1nn2c(=O)cc(COC(=O)c3ccccc3NC(=O)c3cccc(Cl)c3)nc2s1,4%,.,-13%,7%,.
Cc1ccccc1N1CC(c2nnc(NC(=O)c3ccco3)s2)CC1=O (stereo unspecified),-2%,.,-13%,-9%,.
CCc1ccccc1NC(=S)Nn1cnnc1,.,.,.,-5%,.
Cn1c2nc(=O)n(-c3ccccc3)c(=O)c-2nc2c1CCCC2,.,.,14µM*,.,?
CCSc1nc(-c2cccs2)nc2ccccc12,-7%,-2%,-12%,-4%,24µM*
CCCCCCCCCCCCCCCCOC[C@H](COP(=O)([O-])OCC[N+](C)(C)C)OC(=O)NC,-3%,.,.,29%,.
COc1cc(NC(=O)Cn2c(=O)nc(-c3ccccc3F)c3cc(Cl)ccc32)cc(OC)c1,3%,.,-17%,1%,.
CCOc1ccc(N(CC)C(=O)c2cn(CC)c(=O)c3cc(OC)c(OC)cc23)cc1,8%,-3%,-6%,-6%,-13%
Cc1cc2cc(C=C(C#N)C#N)c(Cl)nc2cc1C,50µM*,-1%,-9%,-5%,?
C=C(CN(C)C)C(=O)c1ccc(C)cc1C,18µM*,0%,-24%,.,2.7µM*
COc1ccc(CN(C)CC(=O)Nc2ccccc2C(F)(F)F)cc1,20%,-6%,-24%,5%,-1%
CC1(C)Cc2c(sc(NC(=O)c3ccccc3)c2C(=O)O)CO1,-19%,-2%,-4%,0%,13µM*
COCCNC(=O)C1(C)CCCN(CCC(=O)c2ccc(Br)cc2)C1 (stereo unspecified),.,.,.,.,9.5µM*
O=C(NC1CCCCC1)c1ccc(CSc2nc3ccncc3n2Cc2ccccc2F)cc1,6%,.,-11%,-8%,.
SMILES,VDR inhibitor,PTAP TSG101 blk,USP1-UAF1 inh,GCN5L2 inh,PLK1 PBD inh
O=C(CCN1CCCCCC1)c1ccccc1,-7%,-4%,-18%,1%,?
CCOc1cc(/C=C2\N=C(C)OC2=O)cc(Br)c1OCCc1ccccc1,?,-4%,-5%,3%,?
CCS(=O)(=O)c1c([N+](=O)[O-])ncn1C,-16%,-5%,-23%,5%,-18%
O=S(=O)(O)c1cccc2cccnc12,-17%,.,.,.,.
COCc1nnc(NC(=O)COc2ccc3c(c2)OCO3)s1,8%,1%,-22%,-6%,17µM*
CC(C)C(=O)c1cn(CC(=O)NCc2ccc3c(c2)OCO3)c2ccccc12,-23%,0%,3%,0%,24µM*
Cc1csc(SC(C)C(=O)Nc2ccc(Cl)cn2)n1 (stereo unspecified),-3%,-2%,2%,-3%,27µM*
O=c1[nH]c(CN2CCN(C/C=C/c3ccccc3)CC2)nc2ccccc12,-13%,-1%,-11%,-2%,-1%
COc1cccc(C=Nc2cc(C)on2)c1O,6%,-15%,-21%,1%,-25%
Cc1ccc(CN(C(=O)c2ccccc2Br)C2CCS(=O)(=O)C2)o1 (stereo unspecified),1%,.,-6%,-4%,.
O=C(c1ccc(Br)cc1)c1cc2ccc(O)cc2oc1=O,?,-3%,-13%,-9%,11µM*
COc1ccc(C2=NN(c3ccccc3)C(=O)/C2=C\c2ccc(O)c(OC)c2)cc1,-10%,-2%,-25%,-21%,?
Cc1oc2c(cc(NS(=O)(=O)c3ccc(F)cc3)c3ccccc32)c1C(=O)O,-15%,-8%,?,-3%,0%
COc1ccc(-c2csc(NC(=O)CSc3n[nH]c(C)n3)n2)cc1,25%,-4%,-7%,-3%,-29%
Cc1noc(C)c1CSc1nc2ccccc2n1CCc1ccccc1,79µM*,-3%,-21%,-8%,?
Cc1ccc(S(=O)(=O)N2[C@@H](c3ccc(Cl)cc3)C(C(=O)O)=C[C@H]2CC2CCCC2)cc1,-24%,-10%,-16%,-24%,19µM*
CC(C)(C)Cc1nnc(NC(=O)Cc2ccc([N+](=O)[O-])cc2)s1,?,-2%,-22%,-3%,5.3µM*
CCCN(CC(=O)Nc1ccccc1OC)C(=O)C1CCCC1,8%,2%,-14%,-2%,4%
Nc1nc(Nc2ccccc2F)sc1C(=O)c1ccc(Cl)cc1,-7%,.,-8%,0%,.
O=C(CC1S/C(=N/N=C/c2ccco2)NC1=O)Nc1ccccc1 (stereo unspecified),-2%,0%,3%,-4%,-9%
COc1cc(-c2[nH]nc3c2C(c2ccco2)C(C#N)=C(N)O3)cc(OC)c1OC (stereo unspecified),-3%,-2%,-11%,-2%,30µM*
O=C(CCl)N1c2ccccc2Oc2ccc3ccccc3c21,20µM*,?,22µM*,.,8.4µM*
